# Compounds with a hit are over-represented: about 4.7% of the library has one in this group of screens.
# PfHsp90 set2: growth inhibition of PfHsp90-expressing yeast, primary screen, antimalarial PfHsp90 inhibitor project, S. cerevisiae, BacTiter-Glo luminescence, single point, set 2; BacTiter-Glo ATP, 48 h; yeast lacking PDR1 and PDR3 efflux regulators; inhibition, % at 9.4 µM; hit rate 0.32% among 310,000; AID 504621, 2011;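 active = every replicate shows inhibition above about 80%, whatever the replicate mean, limit read from the data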;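 note: 0% = DMSO neutral controls and 100% = 20 µM radicicol positive controls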
# TIM10 inh: growth inhibitors of isogenic TIM10 control yeast, primary screen, counter-screen for tim10-1 yeast inhibitor project, luminescence, uHTS | hit rate 1.4% among 330,000 | S. cerevisiae TIM10 strain growth, BacTiter-Glo luminescence, 24 h | AID 463195, 2010 | inhibition, % at 10 µM;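 active = inhibition of 40% or more at the single tested concentration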;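 note: wild-type TIM10 isogenic control strain grown at permissive 25 °C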
# EBI2 antag: EBI2 receptor antagonists, beta-arrestin recruitment, primary screen, cell-based, luminescence, 7a,25-OHC stimulation, uHTS. G-protein coupled receptor 183 (Homo sapiens), P32249. 7a,25-OHC stimulated. inhibition, % at 5 µM. hit rate 0.81% among 360,000; in the data active = inhibition above about 38%;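 note: enzyme fragment complementation signal reports receptor beta-arrestin coupling in cells; 0% = agonist plus DMSO wells and 100% = wells without agonist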
# Target sequence (P32249 whole entry, looked up, the tested form may be a part): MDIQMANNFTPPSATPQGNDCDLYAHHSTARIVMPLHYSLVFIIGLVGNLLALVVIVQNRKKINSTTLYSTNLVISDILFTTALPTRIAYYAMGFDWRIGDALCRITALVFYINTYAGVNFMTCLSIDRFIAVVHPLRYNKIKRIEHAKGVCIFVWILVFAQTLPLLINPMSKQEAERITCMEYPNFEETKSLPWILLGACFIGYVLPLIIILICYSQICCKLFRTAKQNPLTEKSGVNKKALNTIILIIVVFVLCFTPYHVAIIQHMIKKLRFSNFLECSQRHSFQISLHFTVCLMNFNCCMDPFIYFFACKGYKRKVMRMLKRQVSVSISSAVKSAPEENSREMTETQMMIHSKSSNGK
# SKKanGAS inh: S. pyogenes SKKanGAS growth inhibitors in kanamycin, primary screen, streptokinase expression inhibitor project, SKKanGAS strain, BacTiter-Glo luminescence; 6 h; inhibition, % at 7.5 µM; hit rate 1.3% among 300,000;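 active = mean replicate score, as percent of positive control median, at least 50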;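 note: strain carries kanamycin resistance gene driven by streptokinase promoter and grows in 40 µg/ml kanamycin; loss of luminescence reflects streptokinase promoter inhibition or plain growth inhibition; 0% = median of DMSO wells and 100% = positive control at its reference dose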
# tim23-1 inh: growth inhibitors of tim23-1 mutant yeast, primary screen, luminescence, uHTS. inhibition, % at 20 µM. S. cerevisiae tim23-1 growth, BacTiter-Glo luminescence, 24 h. hit rate 1.3% among 330,000. AID 463212, 2010;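 active = growth inhibition of the mutant yeast at or above 50%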;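 note: temperature-sensitive mutant grown at 25 °C; plate controls were DMSO-treated mutant yeast for no effect and medium wells lacking yeast for full effect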
# tim10-1 inh: growth inhibitors of tim10-1 mutant yeast, primary screen, luminescence, uHTS; AID 463190, 2010; inhibition, % at 20 µM; S. cerevisiae tim10-1 ts strain growth, BacTiter-Glo, 24 h; hit rate 2.2% among 330,000;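 active = inhibition of at least 40%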;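 note: mutant grown at 25 °C; 0% = DMSO wells with yeast and 100% = wells holding no yeast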
# TIM10 conf: growth inhibitors of wild-type TIM10 yeast, confirmation, counter-screen for tim10-1 synthetic lethality project, single concentration, luminescence, S. cerevisiae; shares compounds with TIM10 inh; S. cerevisiae tim10 strain growth, BacTiter-Glo luminescence, 24 h; inhibition, % at 10 µM; hit rate 63% among 4,600;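 active = inhibition of yeast growth at or above a set limit in either of two replicates at 10 µM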;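 note: this counterscreen used the strain with wild-type TIM10; 0% = yeast with DMSO and 100% = medium wells lacking yeast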
# The depositor's hits bear a star; ? = inconclusive; nt = no result given.
SMILES,PfHsp90 set2,TIM10 inh,EBI2 antag,SKKanGAS inh,tim23-1 inh,tim10-1 inh,TIM10 conf
COC(=O)c1c(C)[nH]c(C(=O)COC(=O)CCNS(=O)(=O)c2cccc(C(F)(F)F)c2)c1C,-40,0,1,nt,-7,-17,nt
COCCN(CC(=O)Nc1cccc(C)c1C)C(=O)c1oc2c(Cl)cccc2c1C,-5,10,18,nt,27,-5,nt
Cn1cccc1C(=O)NC(=O)COC(=O)c1ccc(S(C)(=O)=O)cc1,-31,-3,3,nt,10,1,nt
O=C(C1CCN(c2ncnc3c2nc2n3CCCCC2)CC1)N1CCN(c2ccccc2F)CC1,-31,28,-1,4,15,30,nt
C[C@@H]1CC2OC(=O)[C@@]3(C)C(=O)CC[C@@](C)(C23)[C@@]1(O)CCc1ccoc1 (some centres not stated),-12,6,0,-1,-4,2,nt
CCc1nn(CCCC(=O)N2CCc3ccccc3C2)c(=O)c2cc3occc3n12,8,7,0,-9,12,3,nt
COc1ccc(OC)c(NC(=O)c2cccc(NC(=O)c3ccco3)c2)c1,nt,nt,-5,nt,nt,nt,nt
COc1ccc2cc3cc(C(=O)NCCc4ccc(OC)c(OC)c4)oc3nc2c1,-5,55*,-16,14,28,0,-3
COC(=O)c1ccccc1-n1cccc1C(=O)NP(=O)(N1CCOCC1)N1CCOCC1,-16,12,-15,-6,1,7,nt
CC1CC(C)CN(C(=O)CSc2ncnc3sccc23)C1 (configuration not stated),0,2,9,nt,31,16,nt
CCN1C/C(=C/c2ccc(OC)c(O)c2)C(=O)/C(=C/c2ccc(OC)c(O)c2)C1,10,50*,-10,1,40,27,45*
COc1ccccc1N1CCN(C(=O)C2CCN(C(=O)c3cccc(Cl)c3)CC2)CC1,3,-9,2,0,13,12,nt
Cc1cc(F)ccc1S(=O)(=O)N1CCCOC1CNC(=O)C(=O)NCc1ccncc1 (configuration not stated),-5,1,-11,2,-3,-7,nt
CCOC(=O)N1CCC(N2Cc3cccc(C(=O)Nc4ccc(F)cc4)c3C2=O)CC1,19,42*,8,?,30,37,30
CCCCn1c(-c2csc3c2CCCC3)n[nH]c1=S,nt,43*,nt,10,34,20,24
COc1ccc2cc3cc(C(=O)NCCN4CCc5ccccc5C4)sc3nc2c1,-30,69*,-8,2,22,26,67*
Cc1cccc(COc2ccc(/C=N/NC(=O)c3nnn(-c4nonc4N)c3CN3CCCCC3)cc2)c1,11,42*,-6,11,-15,-2,-2
C=CCn1c(-c2csc3c2CCC(C)C3)n[nH]c1=S (configuration not stated),-10,43*,1,8,27,30,-3
Cc1cc(-c2ccccc2)nc(N/N=C/c2cccnc2)n1,16,20,-18,-9,7,6,nt
Cc1cccc(C(=O)NC(C(=O)Nc2cccc(S(=O)(=O)N3CCCC3)c2)C(C)C)c1 (configuration not stated),13,11,-7,nt,18,13,nt
CN(c1ccccc1)S(=O)(=O)c1cccc(C(=O)Nc2nn[nH]n2)c1,-17,-11,9,-4,-5,8,nt
Cc1noc(C)c1COc1ccc(C(=O)OCC(=O)N2CC3(C)CC2CC(C)(C)C3)cc1 (configuration not stated),6,44*,8,nt,35,37,31*
CCCS(=O)(=O)NC(=O)C1(C)CCN(C(=O)c2cc(F)cc(F)c2)C1 (configuration not stated),nt,nt,8,nt,nt,nt,nt
Cc1[nH]c2ccccc2c1/C=N/Nc1nc(Nc2ccc(F)cc2)nc(N2CCOCC2)n1,-7,53*,-2,21,29,-4,34*
